In PubChem BioAssay (NCI):
Values joined by “and” are separate entries in the source; they are usually repeats but may differ in a detail not shown here. Identical values can stand only once. This is part of a sample that, as a whole, favours compounds with a hit. Of some 79,000 tested, about 15% had one in any assay. Unmarked numbers belong to inactive results. Active and inactive are the calls of the source. No stated cut-off is given here; in the data, active means growth inhibition above about 70%; inactive means the rest.

How the values were obtained:
[1] = NCI Yeast Anticancer Drug Screen. Data for the rad50 strain (AID 155);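 further: 0% = growth of vehicle-only cultures of the same strain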; conditions: S. cerevisiae rad50 strain growth inhibition, stronger effect = higher value; at 50.0 µM unless noted
Method in brief: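 Yeast carrying a defined DNA repair defect were exposed to test compounds, and growth was compared with vehicle-treated controls to give percent inhibition.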

[2] = NCI Yeast Anticancer Drug Screen. Data for the mec2-1 strain (AID 157); conditions: S. cerevisiae mec2-1 strain, stronger effect = higher value; at 50.0 µM unless noted
Method in brief: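 Growth inhibition is read against vehicle-treated controls after compound exposure of the mec2-1 yeast strain, which is defective in DNA damage repair or cell cycle control.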

[3] = NCI Yeast Anticancer Drug Screen. Data for the sgs1 mgt1 strain (AID 161);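 further: 0% = growth of cultures given vehicle only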; conditions: S. cerevisiae sgs1 mgt1 strain, stronger effect = higher value; at 50.0 µM unless noted
Method in brief: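 Growth of a repair-deficient yeast mutant was monitored after compound treatment and expressed as inhibition relative to vehicle-treated cultures.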

[4] = NCI Yeast Anticancer Drug Screen. Data for the cln2 rad14 strain (AID 165);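 further: 0% = growth equal to vehicle treated cultures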; conditions: S. cerevisiae cln2 rad14 strain, stronger effect = higher value; at 50.0 µM unless noted
Method in brief: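 Growth inhibition, relative to vehicle-treated controls, is the read-out. The test organism is a yeast strain with defined genetic alterations, cln2 rad14.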

[5] = NCI Yeast Anticancer Drug Screen. Data for the bub3 strain (AID 167); conditions: S. cerevisiae bub3 mutant strain, stronger effect = higher value; at 50.0 µM unless noted
Method in brief: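 Compounds were applied to a genetically altered yeast strain carrying a cell-cycle control defect. Growth inhibition was scored against vehicle-treated controls.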

[6] = NCI Yeast Anticancer Drug Screen. Data for the mlh1 rad18 strain (AID 175); conditions: S. cerevisiae mlh1 rad18 strain growth inhibition, stronger effect = higher value; at 50.0 µM unless noted
Method in brief: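 Cells of a genetically altered yeast strain, deficient in DNA damage repair, were treated with compound. Their growth was then compared with that of vehicle-treated cultures to give inhibition.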

SMILES | growth inhibition [1] | growth inhibition [2] | growth inhibition [3] | growth inhibition [4] | growth inhibition [5] | growth inhibition [6]
CC(=O)N1C=CC(=Cc2ccccc2)C=C1 | -0.15% | 5.55% | -30.6% | -1.25% | 12.8% | 3.95%
Cc1cc(C)nc(NS(=O)(=O)c2ccc(Nc3c4ccccc4nc4c(C(=O)Nc5ccc(S(=O)(=O)Nc6cc(C)on6)cc5)ccc(Cl)c34)cc2)n1 | 32.9% | 45.1% | 23.1% | 42.2% | 18.9% | 41.5%
COc1cc2c(cc1OC)C1C(C)c3ccc(OC)c(OC)c3CN1CC2 (stereo unspecified) | 0.65% | -43% | -3.25% | -0.95% | -29.6% | -8.6%
COCCN=Cc1ccc(N(C)C)cc1 | 4.35% | -4.8% | -3.05% | -26.4% | 7.45% | 3.7%
C1CCN(CCC2CCNCC2)CC1 | -5.4% | -18.3% | -12.1% | 1.8% | 7.65% | -1.6%
C1COC2(OC1)OCCCO2 | -14.8% | 1.35% | -7.85% | -71.5% | 8.75% | 3.05%
O=C(O)CCC1=Nc2cccc3cccc(c23)NC1=O | 36.2% | 32.2% | 7.75% | -3.35% | 12.9% | 13.9%
CC1Cn2c(Cc3ccccc3)nnc2S1 (stereo unspecified) | -15.2% | 1.25% | 5.45% | 19.5% | -4.6% | -4.75%
O=C1/C(=C/c2cccc(Cl)c2)CCCc2ccccc21 | 21.9% | 13.8% | 33.2% | 11.3% | 62.5% | 44.4%
NCc1ccc(F)cc1 | 24.9% | -10.7% | 32% | 12.7% | 2.4% | 26.5%
Nc1c(Br)cc(Br)cc1C(=O)O | 23.9% | -14.1% | 42.2% | 17.1% | -6.95% | 5.7%
NC(=O)C(c1ccccc1)C1(O)CCCCC1 (stereo unspecified) | 7.7% | 5.7% | 9.7% | 6.95% | 3.2% | 11.4%
O=C(C[n+]1csc2ccccc21)c1ccccc1 | 9% | 15.3% | 17.1% | 20.4% | 30.4% | 3.8%
C1CCCC(=NN=C2CCCCCCC2)CCC1 | 29% | 21.6% | 13.4% | -16.6% | -10.2% | 14.7%
CC1SCc2nc3ccccc3n21 (stereo unspecified) | 2.25% | -10.8% | 27.9% | 12.1% | 5.7% | -35.5%
O=C(Nc1ccc(S(=O)(=O)NC2CCCCC2)cc1)Oc1ccccc1C(=O)O | 49% | -1.65% | 39.9% | 26.1% | 16.1% | 32.1%
COc1ccc(/C=N/N=C(/C(=O)c2ccc(OC)cc2)c2ccc(OC)cc2)cc1 | 32.6% | 0.3% | 11.8% | 3.2% | 2.2% | 6.8%
CCCCN(CCCC)CC(C(=O)Nc1ccc([N+](=O)[O-])cc1[N+](=O)[O-])/C(C)=N\NC(=O)c1ccncc1 (stereo unspecified) | 22.7% | -3.65% | 11.8% | -65.1% | 2.55% | 18.1%
CC(C)(Oc1ccc(C(=O)c2ccc(Cl)cc2)cc1Cl)C(=O)N1CCN(c2ccccc2)CC1 | 2% | -46.1% | -0.85% | -55% | -9.2% | -5.9%
CCN(CCNS(C)(=O)=O)c1ccc(N)c(C)c1 | -15.3% and -11.2% | -17.2% and -6.1% | -23.1% and -14.5% | 1.5% and -19.1% | -17.9% and 1.95% | -4.05% and 6.35%
CNC(=O)OCc1c(COC(=O)NC)c(C)n(-c2ccc(Cl)cc2)c1C | 38.8% | 40.4% | 83.2% (active) | 24.6% | 84.5% (active) | 91.3% (active)

SMILES | growth inhibition [1] | growth inhibition [2] | growth inhibition [3] | growth inhibition [4] | growth inhibition [5] | growth inhibition [6]
CCCCC1(CC)COC(C)(CC)OC1 (stereo unspecified) | 29.4% | 15.7% | 5.3% | -26.6% | -19.4% | 17.5%
COc1ccc(C2S/C(=C\c3ccc(OC)cc3OC)C(=O)N2NC(=O)Cc2ccccc2)cc1 (stereo unspecified) | -4.3% | -50.6% | 2.4% | -59.6% | -14.1% | 5.05%
C/C(=C/CC1=C(O)c2ccccc2C(=O)C1=O)CO | 23% | 32.9% | 51.7% | 32.8% | 26% | 33.8%
COc1ccc(-n2cnc3c2NC(C)(C)N=C3C(N)=O)c(OC)c1 | -17.8% | -30.1% | -36.1% | 24.9% | -10.2% | -23.2%
c1ccc(Nc2ccccc2)cc1 (tested in a mixture with another compound) | 3.1% | 20.2% | 1.95% | 1.6% | 38.7% | 9.8%
CCCCCC(Br)C(Br)CC(Br)C(Br)CC(Br)C(Br)CCCCC(=O)O (stereo unspecified) | 11.2% | -5.8% | 9.6% | -31.9% | -0.7% | 22.6%
CCOc1ccccc1/C=C1\N=C(c2ccc([N+](=O)[O-])cc2)OC1=O | 22.5% | 21.2% | 38.7% | 25.5% | 30.1% | 31%
O=c1cc(Cl)c(=O)n(-c2ccccc2)[nH]1 | 3.5% | -4.75% | -3.25% | -14.6% | 0.9% | 2.7%
CC(=O)Oc1ccc(Cc2ccccc2)cc1 | 47% | 33.5% | 48.2% | -49.2% | 32.9% | 49.1%
O=[N+]([O-])c1cnccc1/C=C\c1ccccc1 | 4.5% | 3.15% | -2.1% | -35.9% | -5.7% | 12%
COC(=O)/C([O-])=C(\C(=O)OC)[n+]1cc(Br)cc2ccccc21 | 4.15% | 1.85% | 31.6% | -9.5% | 56.8% | -7.4%
N#C/C=C\c1ccc(-c2cc(C(F)(F)F)cc(C(F)(F)F)c2)o1 | -49% | -22.6% | -42.5% | 3.65% | 10.8% | -57.5%
CCSC(=O)C(F)(F)F | -9.95% | -47.9% | -51.4% | -1.2% | -18.1% | -25.6%
Cc1cccc(C(C)C)c1N1C(=O)C(=O)C(c2nc3ccccc3o2)C(=O)C1=O | -5.85% | 2.15% | 16.1% | 39.1% | 16.5% | 31.2%
NC(=O)c1c([N+](=O)[O-])ncn1C1OC(CO)C(O)C1O (stereo unspecified) | 20.5% | -7.75% | -5.8% | -12.2% | 5.8% | 14.1%
CCCCCCCCCCCC(=O)CCCCCCCCCCCC(=O)OC | 2.15% | 15.4% | 17.1% | 14.2% | 45% | -2.35%
CSC1N=CNc2c1sc(=S)n2-c1ccccc1 (stereo unspecified) | -20.8% | 7.75% | 15.9% | -3.9% | -2.85% | -1.85%
CCCCCCCCCCCCCCCCCCOc1ccccn1 | -9.8% | -32.1% | -9.75% | 2.55% | -17.9% | 3.25%
CC(=O)c1ccc(O)c(/C=C2\CCOC2=O)c1 | 8.2% | 8.4% | -9% | -3.45% | 9.55% | 7.7%
Cc1c(=O)n(C)c2ccccc2[n+]1[O-] | 7.9% | 16.1% | 11.7% | -8.65% | 7.1% | 7.65%
